Giardia FBPA inh: Giardia lamblia aldolase inhibition | A8B2U2 | purified Giardia FBPA | Potency, µM (doses to about 59.6 µM), for the others: top-dose activity, negative = inhibition, actives largely listed as inhibitors | 0.71% of 290,000 active; further: on the % scale 0 is the no-effect control and ±100 the full control effect; nearly all actives have a fitted effect of over 55% in size
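Giardia FBPA (40 nM reagent) was preincubated 10 min at RT with compound (up to 57.5 uM final), then substrate plus GAPDH/TPI/NAD/arsenate coupling system with diaphorase/resazurin was added; resorufin fluorescence (525/598 nm) was read after 20 min.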
TbPYK inhibitor: inhibitors of Trypanosoma brucei pyruvate kinase; TbPYK enzyme, Kinase-Glo Plus ATP luminescence, 45 min; Potency, µM (series often up to 76.8 µM), inactives show at the top dose activity, negative = inhibition, most hits filed as inhibitors; Q57TT1; 0.12% of 410,000 active; further: on the % scale 0 is the no-effect control and ±100 the full control effect; nearly all actives have a fitted effect of over 50% in size
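Assay buffer: 50 mM TEA pH 7.2, 100 mM KCl, 10 mM MgCl2, 0.05% BSA, 0.01% Tween-20. Pyruvate kinase from T. brucei plus substrate met compound, then ADP (130 uM final). Luminescence was read post 45 min RT.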
Sm TGR block: S. mansoni TGR enzyme inhibition; 3% of 360,000 active; purified TGR, DTNB reduction, TNB absorbance 405 nm; Q962Y6; Potency, µM (top dose mostly 114 µM), for the others: top-dose activity change, negative = inhibition, most hits filed as inhibitors; further: on the % scale 0 is the no-effect control and ±100 the full control effect; nearly all actives have a fitted effect of over 60% in size
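TGR 20 nM + NADPH 100 uM (dispensed conc.), cpd preinc 15 min RT; start with NADPH (500 uM addition) then DTNB (15 mM addition). Kinetic TNB absorbance, 405 nm filter. Four-parameter Hill fit across titration.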
RE007 growth inh: less growth of the S. pombe RE007 Vpr strain | S. pombe RE007 Vpr strain, BacTiter-Glo ATP luminescence, 24 h | Potency, µM (doses to about 92.2 µM), for the others: top-dose activity change, negative = less growth, usual class: inhibitors | 0.21% of 360,000 active | AID 651644; active means well fitted falling curve with a large enough effect; inconclusive means small, poorly fitted or top-dose-only effect; inactive means no such curve, though single readings can be large or run the other way; further: on the % scale 0 is the no-effect control and ±100 the full control effect; nearly all actives have a fitted effect of over 50% in size
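Fission yeast strain RE007, carrying one chromosomally integrated HIV-1 vpr copy, was seeded at OD 0.01 in PMG+AL medium with 23 nL pinned compound. After 24 h at 30 °C and 99% humidity, viability was read by BacTiter-Glo luminescence.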
LmPK inhibitor: LmPK (Leishmania mexicana) enzyme inhibition | 0.37% of 290,000 active | Q27686 | purified LmPK, Kinase-Glo ATP luminescence, 1 h | Potency, µM (series often up to 57.5 µM), inactives show at the top dose activity change, negative = inhibition, usual class: inhibitors; further: on the % scale 0 is the no-effect control and ±100 the full control effect
Target sequence (Q27686 whole entry, looked up): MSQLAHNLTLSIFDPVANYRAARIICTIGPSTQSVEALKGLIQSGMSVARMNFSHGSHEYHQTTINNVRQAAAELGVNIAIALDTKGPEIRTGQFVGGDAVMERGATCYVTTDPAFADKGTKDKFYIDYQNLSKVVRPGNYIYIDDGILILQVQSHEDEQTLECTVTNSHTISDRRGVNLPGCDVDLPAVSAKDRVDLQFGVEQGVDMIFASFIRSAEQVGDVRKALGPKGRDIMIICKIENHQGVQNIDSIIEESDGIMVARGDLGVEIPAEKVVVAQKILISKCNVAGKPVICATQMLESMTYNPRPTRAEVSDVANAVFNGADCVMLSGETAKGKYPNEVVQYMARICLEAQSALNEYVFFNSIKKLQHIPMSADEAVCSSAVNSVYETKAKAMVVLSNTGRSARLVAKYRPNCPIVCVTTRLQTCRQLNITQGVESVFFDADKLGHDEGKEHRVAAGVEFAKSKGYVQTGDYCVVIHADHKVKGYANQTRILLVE
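In 50 mM imidazole pH 7.2 with 7 mM MgCl2, LmPK (0.1 nM) turned over PEP (0.5 mM) and ADP (0.1 mM) for 1 h at room temperature. Luciferase read-out of ATP.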
NS1 function inh: inhibitors of influenza NS1 protein function; Potency, µM (doses to about 46.1 µM), without a hit: at the top dose activity, positive = more growth; 0.4% of 270,000 active; calls by dose curve; further: actives are rising curves; nearly all actives have a fitted effect of over 50% in size
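OD600 was taken as the measure of yeast growth restored by compound in an NS1-expressing S. cerevisiae strain. Cells had been washed out of glucose medium and diluted 1:100 into galactose -URA medium, pH 6.0.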
Numbers without * were called inactive; [ ] = dose if it differs, or a comment. Rows were chosen to be rich in hits. Some 3.5% of all compounds tested hit in one or more screens of this group. Unless noted, the call rests on the fitted dose curve; in most records, active means well fitted curve in the direction sought with a large enough effect; inconclusive means small, poorly fitted or top-dose-only effect, or another doubt; inactive means no such curve, though single readings can be large; an effect the other way counts as inactive or inconclusive. Potency means the concentration at half of the fitted maximal effect.

For COC(=O)C1=C(C)NC(=O)/C1=C\c1cc(C)n(-c2cccc(C)c2)c1C the results were Giardia FBPA inh inconclusive, TbPYK inhibitor -14%, Sm TGR block 25µM*, RE007 growth inh 19%, LmPK inhibitor 3% and NS1 function inh 16%.
COc1ccc(N2CCN(C(=O)c3nn(-c4ccc(C)cc4)c(=O)n(C)c3=O)CC2)cc1 was read as TbPYK inhibitor -3% and Sm TGR block -18%.
Cc1ccc(S(=O)(=O)NCCC(=O)N2CCN(C/C=C/c3ccccc3)CC2)cc1 was read as TbPYK inhibitor 3%, Sm TGR block -11% and RE007 growth inh -6%.
Screening Cc1ccc(N2C(=O)CSC23C(=O)Nc2ccccc23)cc1F (stereo not drawn) returned TbPYK inhibitor 4% and Sm TGR block 8%.
For CC(N)Cc1c[nH]c2ccc(O)cc12 (stereo not drawn) the results were Giardia FBPA inh 4µM*, TbPYK inhibitor -2%, RE007 growth inh -10% and NS1 function inh -4%.
For CCC(Oc1ccc(F)cc1)C(=O)Nc1nc(-c2ccc(F)cc2)ns1 (stereo not drawn) the results were TbPYK inhibitor -4% and Sm TGR block 42%.
Screening Cc1ccccc1NC(=O)CSc1nnc(COc2ccc(Cl)cc2)o1 returned TbPYK inhibitor 0% and Sm TGR block -16%.
Cc1ccc(CN(Cc2ccco2)c2cnc(S(C)(=O)=O)nc2C(=O)Nc2ccccc2Br)o1 was read as TbPYK inhibitor -2% and Sm TGR block -25%.
For COC(=O)c1ccc(NC(=O)CSc2ccc(-c3sc(-c4ccccc4)nc3C)nn2)cc1 the results were TbPYK inhibitor 0% and Sm TGR block -10%.
`COc1ccc(N(CC(=O)NCCc2ccccc2)S(=O)(=O)c2c(C)nn(C)c2C)cc1` gave TbPYK inhibitor -10% and Sm TGR block -11%.
Screening COc1ccc(N2CCN(C(=O)C3CCN(S(=O)(=O)c4cn(C)cn4)CC3)CC2)cc1 returned TbPYK inhibitor -7% and Sm TGR block -2%.
For Cc1sc2c(c1C)c(=O)n(CCc1ccccc1)c(=O)n2Cc1ccc(C(C)(C)C)cc1 the results were TbPYK inhibitor 6% and Sm TGR block 14%.
CCOC(=O)c1cc2c(=O)n3ccccc3nc2n(Cc2ccco2)c1=NC(=O)c1ccccc1Br was read as TbPYK inhibitor -7% and Sm TGR block 1.6µM*.
`COc1ccc(CCN2CCCC(CN(C)Cc3cc(Cl)c(O)c(OC)c3)C2)cc1` (stereo not drawn) gave Giardia FBPA inh inconclusive, TbPYK inhibitor 2%, Sm TGR block 50µM*, RE007 growth inh -10%, LmPK inhibitor 1% and NS1 function inh 10%.
For Cc1cc(N2CCOCC2)c(F)cc1C(=O)c1ccccc1 the results were Giardia FBPA inh 5%, TbPYK inhibitor 0%, Sm TGR block -25%, RE007 growth inh 13µM*, LmPK inhibitor 3% and NS1 function inh -18%.
`Nc1nc(N)c2cc([N+](=O)[O-])ccc2n1` gave TbPYK inhibitor -3% and RE007 growth inh 9%.
`O=C(CSc1ccc2c(c1)OCCO2)NCc1ccco1` gave Giardia FBPA inh -7%, TbPYK inhibitor -7%, Sm TGR block 20µM*, RE007 growth inh -13%, LmPK inhibitor 4% and NS1 function inh 4%.
`COc1ccccc1CNc1cc(-c2ccccc2)nc2nncn12` gave TbPYK inhibitor 0% and Sm TGR block 35µM*.
`COCCCNC1=C(Cl)C(=O)c2ccccc2C1=O` gave Giardia FBPA inh -12%, TbPYK inhibitor -6%, Sm TGR block -32%, RE007 growth inh inconclusive, LmPK inhibitor -11% and NS1 function inh -9%.
Screening Cc1ccc2nc(CSc3nnc(NC(=O)C(C)C)s3)cc(=O)n2c1 returned TbPYK inhibitor 0% and Sm TGR block 0%.
For O=C(NCCc1cccs1)c1ccc(CS(=O)Cc2ccc(Cl)cc2)o1 (stereo not drawn) the results were TbPYK inhibitor 5%, Sm TGR block 45µM*, RE007 growth inh -2%, LmPK inhibitor 0% and NS1 function inh -4%.
For O=C1[C@@H]2C(c3cccnc3)=NO[C@@H]2C(=O)N1c1ccc(Br)cc1 the results were Giardia FBPA inh 5%, TbPYK inhibitor -17%, Sm TGR block 3.5µM*, RE007 growth inh 22µM*, LmPK inhibitor -6% and NS1 function inh 4%.
Screening Cc1ccc(-c2cc(C(=O)N3CCC(C)CC3)c3ccccc3n2)cc1 returned TbPYK inhibitor -11%, Sm TGR block 4%, RE007 growth inh 4%, LmPK inhibitor 0% and NS1 function inh -105%.
`CC(C)C(=O)OCc1cc(=O)n2nc(C3CC3)sc2n1` gave TbPYK inhibitor -27% and Sm TGR block -1%.
For Cc1ccc(C(c2cccc(Br)c2)c2c(C)[nH]c3ccccc23)s1 (stereo not drawn) the results were TbPYK inhibitor -5% and Sm TGR block 25µM*.
For NNC(=O)c1ccc2[nH]c3c(c2c1)CCCC3 the results were Giardia FBPA inh -6%, TbPYK inhibitor -6%, Sm TGR block 0%, RE007 growth inh -16% and LmPK inhibitor 0%.
`CCc1nn2c(=O)cc(COc3ccc(/C=C(\C#N)C(=O)Nc4ccc(C)cc4)cc3)nc2s1` gave TbPYK inhibitor 4% and Sm TGR block -10%.
`O=C1CCCC2=C1C(c1ccc(O)cc1)c1c(ccc3ccccc13)N2` (stereo not drawn) gave Giardia FBPA inh 4%, TbPYK inhibitor -3%, Sm TGR block 25µM*, RE007 growth inh -14% and LmPK inhibitor 1%.
